Assay results: PubChem BioAssay (NCI)
This is part of a sample that, as a whole, favours compounds with a hit. Of some 79,000 tested, about 15% had one in any assay. A number with no mark means an inactive call. The source made the active and inactive calls. No stated cut-off is given here; in the data, active means growth inhibition above about 70%; inactive means the rest.

What was measured:
[1] = NCI Yeast Anticancer Drug Screen. Data for the mec2-1 strain (AID 157); settings: S. cerevisiae mec2-1 strain, stronger effect = higher value
In short: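 Growth inhibition is read against vehicle-treated controls after compound exposure of the mec2-1 yeast strain, which is defective in DNA damage repair or cell cycle control.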

[2] = NCI Yeast Anticancer Drug Screen. Data for the rad14 strain (AID 159);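 further: 0% = growth of vehicle-treated control cultures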; settings: S. cerevisiae rad14 strain growth inhibition, stronger effect = higher value
In short: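 Vehicle-treated cultures served as the baseline for growth inhibition of a DNA repair-mutant yeast strain exposed to each compound.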

[3] = NCI Yeast Anticancer Drug Screen. Data for the sgs1 mgt1 strain (AID 161);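 further: 0% = growth of cultures given vehicle only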; settings: S. cerevisiae sgs1 mgt1 strain, stronger effect = higher value
In short: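 Compounds are added to genetically altered yeast, and growth is compared with cultures given vehicle alone to give percent inhibition.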

[4] = NCI Yeast Anticancer Drug Screen. Data for the CLN2oe strain (AID 163);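 further: 0% = growth of vehicle-only control cultures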; settings: S. cerevisiae CLN2oe strain, stronger effect = higher value
In short: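 Compound-treated yeast; growth vs vehicle ctrl = % inhibition. Genetically altered strain (cell-cycle control).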

[5] = NCI Yeast Anticancer Drug Screen. Data for the cln2 rad14 strain (AID 165);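 further: 0% = growth equal to vehicle treated cultures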; settings: S. cerevisiae cln2 rad14 strain, stronger effect = higher value
In short: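 Growth inhibition, relative to vehicle-treated controls, is the read-out. The test organism is a yeast strain with defined genetic alterations, cln2 rad14.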

[6] = NCI Yeast Anticancer Drug Screen. Data for the bub3 strain (AID 167); settings: S. cerevisiae bub3 mutant strain, stronger effect = higher value
In short: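 Inhibition values come from growth of compound-treated mutant yeast normalised to vehicle-treated controls.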

[7] = NCI Yeast Anticancer Drug Screen. Data for the wt2 strain (AID 169);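 further: 0% = growth of vehicle-treated yeast cultures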; settings: S. cerevisiae wt2 strain growth inhibition, stronger effect = higher value
In short: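 Compound exposure of yeast; growth compared with vehicle controls; inhibition reported.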

[8] = NCI Yeast Anticancer Drug Screen. Data for the mlh1 strain (AID 171);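 further: 0% = growth of vehicle-treated control cultures of the same strain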; settings: S. cerevisiae mlh1 strain growth inhibition, stronger effect = higher value
In short: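 Compounds are applied to a genetically altered yeast strain, and its growth is compared with that of vehicle-treated cultures to give percent inhibition.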

[9] = NCI Yeast Anticancer Drug Screen. Data for the sgs1 strain (AID 173);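 further: 0% = growth of vehicle-only control cultures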; settings: S. cerevisiae sgs1 mutant, stronger effect = higher value
In short: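 Compounds applied to genetically altered yeast; growth compared with vehicle-treated cultures to give % inhibition.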

[10] = NCI Yeast Anticancer Drug Screen. Data for the mlh1 rad18 strain (AID 175); settings: S. cerevisiae mlh1 rad18 strain growth inhibition, stronger effect = higher value
In short: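 Cells of a genetically altered yeast strain, deficient in DNA damage repair, were treated with compound. Their growth was then compared with that of vehicle-treated cultures to give inhibition.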

[11] = NCI Yeast Anticancer Drug Screen. Data for the rad52 strain (AID 147);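 further: 0% = growth of vehicle-treated control cultures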; settings: S. cerevisiae rad52 mutant growth inhibition, stronger effect = higher value
In short: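 DNA repair-defective yeast; compound exposure; growth scored against vehicle controls.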

[12] = NCI Yeast Anticancer Drug Screen. Data for the wt1 strain (AID 149);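 further: 0% = growth of vehicle-treated wt1 cultures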; settings: S. cerevisiae wt1 strain (SPY 50644) growth inhibition, stronger effect = higher value
In short: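 Vehicle-normalised growth inhibition; strain wt1; compound exposure.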

[13] = NCI Yeast Anticancer Drug Screen. Data for the rad50EPP+ strain (AID 151);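 further: 0% = growth of vehicle-treated control cultures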; settings: S. cerevisiae rad50 mutant strain, stronger effect = higher value
In short: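 rad50EPP+ yeast treated with test compounds. Readout: growth vs vehicle control.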

[14] = NCI Yeast Anticancer Drug Screen. Data for the mgt1 strain (AID 153); settings: S. cerevisiae mgt1 mutant growth inhibition, stronger effect = higher value
In short: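 Growth inhibition relative to vehicle controls was scored for the mgt1 yeast strain after compound exposure.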

[15] = NCI Yeast Anticancer Drug Screen. Data for the rad50 strain (AID 155);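 further: 0% = growth of vehicle-only cultures of the same strain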; settings: S. cerevisiae rad50 strain growth inhibition, stronger effect = higher value
In short: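 A DNA repair-deficient yeast mutant serves as the test organism; compound-induced growth inhibition is calculated against vehicle-treated cells.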

[16] = NCI Yeast Anticancer Drug Screen. Data for the rad18 strain (AID 177); settings: S. cerevisiae rad18 mutant growth inhibition, stronger effect = higher value
In short: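 Compounds are applied to a repair-deficient yeast strain, and growth is compared with that of vehicle-treated cultures to give percent inhibition.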

[17] = at 5.0 µM (retest, dose inferred, filed as 0.5)
[18] = at 50.0 µM (retest, dose inferred, filed as 5.0)

Compound: Oc1ccc(Br)cc1C=NC1CCCCC1
- growth inhibition ([1]; at 100.0 µM): 99% (active)
- growth inhibition ([2]; at 1.2 µM): 15%
- growth inhibition ([2]; at 3.7 µM): 24%
- growth inhibition ([2]; at 11.0 µM): 85% (active)
- growth inhibition ([2]; at 33.0 µM): 99% (active)
- growth inhibition ([2]; at 100.0 µM): 99% (active)
- growth inhibition [3, 17]: -2%
- growth inhibition [3, 18]: 99% (active)
- growth inhibition ([3]; at 50.0 µM): 85.3% (active)
- growth inhibition ([4]; at 1.2 µM): -3%
- growth inhibition ([4]; at 3.7 µM): 1%
- growth inhibition ([4]; at 11.0 µM): 12%
- growth inhibition ([4]; at 33.0 µM): 39%
- growth inhibition ([4]; at 100.0 µM): 98% (active)
- growth inhibition [5, 17]: 53%
- growth inhibition [5, 18]: 99% (active)
- growth inhibition ([5]; at 50.0 µM): 57%
- growth inhibition ([6]; at 1.2 µM): -4%
- growth inhibition ([6]; at 3.7 µM): 2%
- growth inhibition [6, 17]: 46%
- growth inhibition ([6]; at 11.0 µM): 5%
- growth inhibition ([6]; at 33.0 µM): 59%
- growth inhibition [6, 18]: 99% (active)
- growth inhibition ([6]; at 50.0 µM): 87% (active)
- growth inhibition ([6]; at 100.0 µM): 97% (active)
- growth inhibition ([7]; at 1.2 µM): -2%
- growth inhibition ([7]; at 3.7 µM): 0%
- growth inhibition ([7]; at 11.0 µM): 15%
- growth inhibition ([7]; at 33.0 µM): 74% (active)
- growth inhibition ([7]; at 100.0 µM): 99% (active)
- growth inhibition ([8]; at 1.2 µM): -6%
- growth inhibition ([8]; at 3.7 µM): 17%
- growth inhibition ([8]; at 11.0 µM): 59%
- growth inhibition ([8]; at 33.0 µM): 96% (active)
- growth inhibition ([8]; at 100.0 µM): 99% (active)
- growth inhibition ([9]; at 1.2 µM): 7%
- growth inhibition ([9]; at 3.7 µM): 6%
- growth inhibition ([9]; at 11.0 µM): 39%
- growth inhibition ([9]; at 33.0 µM): 92% (active)
- growth inhibition ([9]; at 100.0 µM): 98% (active)
- growth inhibition [10, 17]: 32%
- growth inhibition [10, 18]: 53%
- growth inhibition ([10]; at 50.0 µM): 77% (active)

Compound: Cc1cc(O)c2c(c1)C(=O)C=C(Br)C2=O
- growth inhibition ([11]; at 1.2 µM): 38%
- growth inhibition ([11]; at 3.7 µM): 76% (active)
- growth inhibition ([11]; at 11.0 µM): 98% (active)
- growth inhibition ([11]; at 33.0 µM): 98% (active)
- growth inhibition ([11]; at 100.0 µM): 94% (active)
- growth inhibition ([12]; at 1.2 µM): -1%
- growth inhibition ([12]; at 3.7 µM): -2%
- growth inhibition ([12]; at 11.0 µM): 6%
- growth inhibition ([12]; at 33.0 µM): 98% (active)
- growth inhibition ([12]; at 100.0 µM): 96% (active)
- growth inhibition ([13]; at 1.2 µM): 58%
- growth inhibition ([13]; at 3.7 µM): 88% (active)
- growth inhibition ([13]; at 11.0 µM): 99% (active)
- growth inhibition ([13]; at 33.0 µM): 99% (active)
- growth inhibition ([13]; at 100.0 µM): 95% (active)
- growth inhibition ([14]; at 1.2 µM): 7%
- growth inhibition ([14]; at 3.7 µM): 21%
- growth inhibition ([14]; at 11.0 µM): 72% (active)
- growth inhibition ([14]; at 33.0 µM): 98% (active)
- growth inhibition ([14]; at 100.0 µM): 97% (active)
- growth inhibition ([15]; at 1.2 µM): 38%
- growth inhibition ([15]; at 3.7 µM): 71% (active)
- growth inhibition ([15]; at 11.0 µM): 97% (active)
- growth inhibition ([15]; at 33.0 µM): 99% (active)
- growth inhibition ([15]; at 100.0 µM): 94% (active)
- growth inhibition ([1]; at 1.2 µM): 40%
- growth inhibition ([1]; at 3.7 µM): 67%
- growth inhibition ([1]; at 11.0 µM): 94% (active)
- growth inhibition ([1]; at 33.0 µM): 99% (active)
- growth inhibition ([1]; at 100.0 µM): 98% (active)
- growth inhibition ([2]; at 1.2 µM): 37%
- growth inhibition ([2]; at 3.7 µM): 64%
- growth inhibition ([2]; at 11.0 µM): 97% (active)
- growth inhibition ([2]; at 33.0 µM): 99% (active)
- growth inhibition ([2]; at 100.0 µM): 96% (active)
- growth inhibition ([4]; at 1.2 µM): 7%
- growth inhibition ([4]; at 3.7 µM): 16%
- growth inhibition ([4]; at 11.0 µM): 40%
- growth inhibition ([4]; at 33.0 µM): 99% (active)
- growth inhibition ([4]; at 100.0 µM): 97% (active)
- growth inhibition ([6]; at 1.2 µM): 88% (active)
- growth inhibition ([6]; at 3.7 µM): 86% (active)
- growth inhibition ([6]; at 11.0 µM): 98% (active)
- growth inhibition ([6]; at 33.0 µM): 92% (active)
- growth inhibition ([6]; at 100.0 µM): 98% (active)
- growth inhibition ([7]; at 1.2 µM): -4%
- growth inhibition ([7]; at 3.7 µM): 7%
- growth inhibition ([7]; at 11.0 µM): 54%
- growth inhibition ([7]; at 33.0 µM): 99% (active)
- growth inhibition ([7]; at 100.0 µM): 97% (active)
- growth inhibition ([8]; at 1.2 µM): 11%
- growth inhibition ([8]; at 3.7 µM): 25%
- growth inhibition ([8]; at 11.0 µM): 71% (active)
- growth inhibition ([8]; at 33.0 µM): 99% (active)
- growth inhibition ([8]; at 100.0 µM): 98% (active)
- growth inhibition ([9]; at 1.2 µM): 4%
- growth inhibition ([9]; at 3.7 µM): 11%
- growth inhibition ([9]; at 11.0 µM): 66%
- growth inhibition ([9]; at 33.0 µM): 99% (active)
- growth inhibition ([9]; at 100.0 µM): 96% (active)
- growth inhibition ([16]; at 1.2 µM): 10%
- growth inhibition ([16]; at 3.7 µM): 41%
- growth inhibition ([16]; at 11.0 µM): 95% (active)
- growth inhibition ([16]; at 33.0 µM): 98% (active)
- growth inhibition ([16]; at 100.0 µM): 94% (active)
